# Assay results: PubChem BioAssay AID1026 (Columbia University Molecular Screening Center, 2008)
# Values without a mark were called inactive. How the calls were made is not given here.
# Biological target: Bifunctional epoxide hydrolase 2 (Homo sapiens) (UniProt P34913)
# Test: sEH inhibitor concentration-response potency, dose response, biochemical, human sEH, fluorescence, Infinite200 (AID 1026)
# Details: recombinant human sEH, fluorogenic substrate, at 0.2 µM, hits give high values
# Bifunctional epoxide hydrolase 2 (Homo sapiens), sequence (P34913 whole entry, looked up): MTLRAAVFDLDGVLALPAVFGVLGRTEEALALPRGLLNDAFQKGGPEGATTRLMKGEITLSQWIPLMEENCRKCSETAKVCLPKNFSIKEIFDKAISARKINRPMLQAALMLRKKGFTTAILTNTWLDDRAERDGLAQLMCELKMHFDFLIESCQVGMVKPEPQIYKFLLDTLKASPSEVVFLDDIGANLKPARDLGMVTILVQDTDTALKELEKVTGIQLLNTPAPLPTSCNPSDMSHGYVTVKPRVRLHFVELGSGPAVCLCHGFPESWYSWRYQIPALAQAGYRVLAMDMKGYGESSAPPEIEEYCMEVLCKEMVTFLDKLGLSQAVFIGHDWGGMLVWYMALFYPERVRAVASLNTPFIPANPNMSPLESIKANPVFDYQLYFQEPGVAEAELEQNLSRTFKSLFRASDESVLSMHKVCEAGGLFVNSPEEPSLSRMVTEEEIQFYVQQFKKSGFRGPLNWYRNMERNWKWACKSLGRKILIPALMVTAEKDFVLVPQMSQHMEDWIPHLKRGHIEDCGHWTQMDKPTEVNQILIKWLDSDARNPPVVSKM
structure (smiles),measurement,value
CC(Cc1ccccc1)NC(=O)NC(C)Cc1ccccc1 (stereo unspecified),inhibition,71.6%
